About 8,600 (12%) of roughly 69,000 compounds showed an effect of 50% or more. Many of the other results were omitted from the sample, so strong results are more common in it than they were.

For this assay, the system named is Plasmodium berghei. In words: Screen against P. berghei liver stage (PbLuc), transformed with Luciferase, at 10uM. In kind it is functional, HepG2. The settings on record: tested at 10 uM.
For `c1ccc2oc(CCCN3CCCC(Cn4cncn4)C3)nc2c1` (centres undefined), the INHIBITION is reported as 45.7%.

As for `NC(=O)c1csc(N2C[C@@H](CN3CCCCC3)[C@@H](CO)C2)n1`, the INHIBITION is 14.45%.

For the molecule `CCC(C)S(=O)(=O)N1CCc2nc(C3CCNCC3)ncc2C1` (centres undefined), the INHIBITION stood at 57.5%.

As for `CN(C)CC(=O)N1CCN(c2cc(N3CCCC3CO)ncn2)CC1` (centres undefined), the INHIBITION is listed as -5.1%.

As to `CSCCC(NC(=O)c1ccc2ccccc2n1)C(=O)O` (centres undefined), the INHIBITION was 42.6%.

With `Cc1cccc(CO[C@H]2CN(c3nnc(C)s3)[C@@H]3CCCO[C@H]23)n1`, the INHIBITION is on record as 22.2%.

As to `Nc1nc(CNc2ncnc3c2CCN(Cc2ccoc2)CC3)cs1`, the INHIBITION came out at 51.8%.

Take `CCN(CCO)C[C@@H]1CN(c2nc(C)cc(C)n2)C[C@@H]1CO`: the INHIBITION came out at 54.6%.

Turning to `COc1c(CNCCc2c[nH]c3cc(F)ccc23)c(C(C)C)nn1C`, the INHIBITION is recorded as 44.2%.

Regarding `CCc1c(O)nc(SCC(=O)Nc2ccccc2)n(C(C)CC)c1=O` (centres undefined), the INHIBITION turned out to be 56.1%.

As for `CC(C)c1nc(C2CCCN(C(=O)c3ccc4c(c3)OCO4)C2)no1` (centres undefined), the INHIBITION was determined as 45.1%.

Take `CNc1nc2cn(CCc3ccc(F)cc3)c(=O)c-2c[nH]1`: the INHIBITION worked out at 45.8%.

Take `Cc1occc1C(=O)NC1CCN(C(=O)Nc2cccnc2)CC1`: the INHIBITION is listed as 46.3%.

Regarding `COc1ccc(-n2cccn2)c(CN2CCC(O)(CO)CC2)c1`, the INHIBITION was 21.2%.

With `c1ccc(CN2CC[C@]3(C[C@@H](Oc4ccccn4)CO3)C2)nc1`, the INHIBITION turned out to be 31.3%.

Take `CCOCC1CCN(C(=O)Nc2ccc(-c3csnn3)cc2)C1` (centres undefined): the INHIBITION is 60%.

On to `COc1cccc(-c2cc(NCc3cscn3)n(C)n2)c1`, for which the INHIBITION is -40.5%.

For the molecule `CNc1nc(C2CCCN2)nc2c1CCN(S(=O)(=O)C1CCCCC1)C2` (centres undefined), the INHIBITION came to -44.8%.

Turning to `Cc1ccc(F)c2c1N(C(=O)Cc1c(C)nn(C)c1C)CCC2`, the INHIBITION was found to be -19.1%.

Regarding `O=C(NCCN1CCNC1=O)c1cc(-c2ccc(O)cc2)n[nH]1`, the INHIBITION amounted to 10.7%.

For `CN(C(=O)Cc1ccccc1F)C1CCN(c2ccccn2)CC1`, the INHIBITION is listed as 52.3%.

As to `O=C(CC1CC1)N1Cc2nccn2CC(COc2cccnc2)C1` (centres undefined), the INHIBITION was determined as 13.5%.

Consider `O=C(Cn1cc(-c2ccccc2)ncc1=O)Nc1ccncc1`, for which the INHIBITION is listed as 0.547%.

In the case of `COc1ccccc1CNC(=O)C(C)n1cc2c(n1)c(C)nn2C` (centres undefined), the INHIBITION stood at 21.7%.

Consider `C=Cc1ccc(C(=O)N2CCCC(Nc3ccc(F)cc3)C2)cc1` (centres undefined), for which the INHIBITION was 36.8%.

With `Cc1ccn2ncc(C(=O)N3CCCC(n4cccn4)C3)c2n1` (centres undefined), the INHIBITION worked out at 50.5%.

As to `CC(C)N(Cc1ccccn1)C(=O)CCC(=O)c1ccccc1`, the INHIBITION worked out at 34.1%.

Take `O=C(NCc1cccnc1N1CCc2ccccc2C1)c1cnc[nH]1`: the INHIBITION is reported as -11.6%.

For the molecule `Cc1ccc(CN2C[C@@H]3CN(C(=O)c4cccn4C)C[C@@H]3C2)cc1`, the INHIBITION was determined as 8.74%.

Consider `c1cnc2[nH]c(C3CCCC3)c(CN3CCCCC3)c2c1`, for which the INHIBITION was -2.11%.

Turning to `CC(C)n1nc(CNc2ncccn2)c2c1CN(C)CC2`, the INHIBITION is listed as -3.77%.

For `CCc1nc(CN2CCN(C(=O)c3csnn3)CC2)cs1`, the INHIBITION came to 10.2%.

Turning to `Cc1ccc(C(=O)N(C)CCNS(C)(=O)=O)cc1Br`, the INHIBITION was 23.9%.

On to `CCn1cnnc1CNC(=O)N1CCOC(c2ccccc2Cl)C1` (centres undefined), for which the INHIBITION was 17.5%.

On to `Cc1cc2nc(O)c(O)nc2cc1S(=O)(=O)NC1CC1`, for which the INHIBITION was 60.7%.

For the molecule `Cc1cc(C)nc(N2CC=C[C@@H]2C(=O)NCc2ccc3c(c2)OCO3)n1`, the INHIBITION turned out to be 4.41%.

In the case of `COCc1nc(N(C)C)ncc1C(=O)NC(C)C`, the INHIBITION amounted to -1.58%.

In the case of `CN1CCC(NC(=O)[C@H]2CC[C@@H]3[C@@H](CCN3c3ncccn3)O2)CC1`, the INHIBITION stood at 18.5%.

`CN(C)[C@@H]1CCN(C(=O)NC2CCCC2)[C@H]1Cc1ccncc1`: the INHIBITION was found to be 23.3%.

For the molecule `O=C(NC[C@H]1OC[C@@H]2CCN(c3ccccn3)C[C@@H]21)c1ccco1`, the INHIBITION was -0.804%.

`CCOCC(=O)N1CCc2c(CN(C)C)nn(C(C)C)c2C1`: the INHIBITION is recorded as 23.1%.

As to `Cc1nn(C)c(N2CCOCC2)c1CNCc1ccc(C(C)O)cc1` (centres undefined), the INHIBITION is 43.2%.

Consider `CN(Cc1cccc2cccnc12)C1CCS(=O)(=O)C1` (centres undefined), for which the INHIBITION is recorded as 36%.

Regarding `CCCc1cc(=O)[nH]c(-n2nc(-c3cccs3)cc2N)n1`, the INHIBITION is listed as 83.8%.

Take `COc1c(C)cnc(CN2CCCC(c3noc(C4CC4)n3)C2)c1C` (centres undefined): the INHIBITION is on record as 17.1%.

For `CC(=O)N(Cc1ncc(C)o1)C1CCN(CCc2cnn(C)c2)C1` (centres undefined), the INHIBITION stood at -36.1%.

As to `CN(c1ncc(C(N)=O)cc1Cl)C1CCC(c2ccccc2)CC1` (centres undefined), the INHIBITION is recorded as 38.1%.

With `COc1ccc(S(=O)(=O)N2CCC[C@@H]3CN(C(=O)C4CC4)C[C@@H]32)cc1F`, the INHIBITION is recorded as 40.75%.

For the molecule `CCc1ccccc1CN1CC[C@@]2(O)CCN(S(=O)(=O)N(C)C)C[C@H]2C1`, the INHIBITION is reported as 44.6%.

As for `CCn1ncc2c1C(COC)CN(Cc1ccc(OC)cc1)C2` (centres undefined), the INHIBITION was determined as 42.1%.

As to `CN1CC(=O)N(c2ccsc2)CC12CCN(C(=O)CC1CCCC1)C2` (centres undefined), the INHIBITION is 21.8%.

For the molecule `Cc1noc([C@@H]2C[C@H](NC(=O)NC(C)C)CN2C)n1`, the INHIBITION is listed as 50.2%.

For `COCC(=O)N1CCC(c2cc(N(C)C)cc(C)n2)CC1`, the INHIBITION is 44.3%.

In the case of `COc1ccccc1OCCNCc1c(C)nn(C)c1N(C)C`, the INHIBITION came out at -11.98%.

The values above are taken from ChEMBL document CHEMBL4513216, “Probing the Open Global Health Chemical Diversity Library for Multistage-Active Starting Points for Next-Generation Antimalarials” (ACS Infect Dis, 2020).
